From PubChem BioAssay AID434973 (Sanford-Burnham Center for Chemical Genomics, 2010)
The whole screen tested about 330,000 compounds, of which about 4,900 (1.5%) were called active.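 The calls were made as follows: active = inhibition above about 50% at the single test dose (limit read from the data); inactive = the rest.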 This excerpt belongs to a sample that is enriched for actives.

Target: Sentrin-specific protease 7 (Homo sapiens) (UniProt Q9BQF6)
Test: SENP7 protease inhibitors, primary screen, biochemical, luminescence, uHTS (AID 434973);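 also: plate controls were DMSO with enzyme for no effect and no enzyme buffer wells for full effect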
Conditions: recombinant SENP7, Z-RLRGG-aminoluciferin luminescence, 40 min; at 5 µM; active compounds read high

inhibition, active:
COCn1c(COc2ccccc2)nc2ccccc21 65.8%, CC(=O)Nc1cccc(C(=O)OCC(=O)c2ccc3c(c2)OCO3)c1 81.4%, Cc1cccc(NC(=O)c2ccc3ccccc3n2)n1 78.7%, COc1ccccc1C(=O)Nc1ccc(NC(=O)c2ccco2)c(C)c1 50.6%, COc1cccc(C(=O)c2cc3ccc(O)cc3oc2=O)c1 100%, Oc1ccccc1-c1cc(-c2ccc(Cl)cc2)n[nH]1 92%, Cc1nc2cc(NC(=O)Nc3cccc(F)c3)ccc2n1C 96.5%, CCSc1nnc(NC(=O)c2ccc(C)cc2)s1 52.7%, O=C(OC1CCOC1=O)c1ccc(-c2nc3ccccc3s2)s1 (stereo unspecified) 96.8%, O=c1[nH]c(CCl)nc2cc(-c3ccc(Cl)cc3)sc12 63.1%, O=C(Nc1cccc2ccccc12)c1onc2c1CCCC2 64.8%, Cc1ccc(C(=O)O/N=C(\N)c2ccccn2)cc1Cl 95.8%, O=C(Nc1ccccc1)c1ccc2c(c1)OCCCO2 90.7%, COc1ccccc1NC(=O)c1ccc(N2CC3CC(C2)c2cccc(=O)n2C3)c(NC(=O)c2cccnc2)c1 (stereo unspecified) 70.4%, Cc1ccc(S(=O)(=O)Nc2nc3ccccc3nc2N2CCc3ccccc3C2)cc1 86.2%, COc1ccc(N=C(C)c2sc3ccccc3c2O)cc1 83.7%, Cn1c(-c2ccc(C(=O)c3ccccc3)s2)nc2ccccc21 98.5%, O=C(COc1ccc2oc3c(c2c1)CCCC3)Nc1ccccn1 89.1%, O=C(Cn1ccc([N+](=O)[O-])n1)NCc1cccs1 71.3%, COc1cc(C#Cc2ccc3cc(CCCO)oc(=O)c3c2)cc(OC)c1 79.7%

inhibition, inactive:
COc1ccc(-c2sc3ccccc3c2-c2ccc(OCCN3CCOCC3)cc2)cc1 -12.1%, O=C(Oc1ccc([N+](=O)[O-])cc1)c1ccc2ccccc2n1 -9.28%, Cc1noc(C)c1CSCC(=O)Nc1nc2ccc(Oc3ccccc3)cc2s1 7.89%, Clc1ccc(-c2csc(-c3ccncc3)n2)cc1 -6.3%, O=C(Cc1ccccc1)NNS(=O)(=O)c1ccc([N+](=O)[O-])cc1 3.61%, CC(C)Oc1ccc(Oc2ccc(C(F)(F)F)cn2)cc1 -3.04%, Nc1ccc(-c2nnc(-c3ccccc3)o2)cc1 49.9%, O=C(OCc1ccc([N+](=O)[O-])cc1)C1CC(=O)N(Cc2ccccc2Cl)C1 (stereo unspecified) 2.69%, COc1ccc(C(=O)Nc2cc(C)c(NC(=O)c3ccccc3OC)cn2)cc1 9.47%, Cc1ccc(S(=O)(=O)CCC(=O)Nc2nnc(CC(C)C)s2)cc1 10.9%, CCN1CCN(C(C(=O)NC2CCCC2)c2cc3c(cc2[N+](=O)[O-])OCO3)CC1 (stereo unspecified) -3.92%, Cn1nc(-c2ccccc2)c(-c2nc(-c3ccc(Cl)cc3)no2)c1Cl 1.67%, Cc1ccn2cc(C(=O)NC3CCN(Cc4ccccc4)CC3)nc2c1 5.68%, Cc1ccc(C(=O)C(=S)N2CCOCC2)cc1 -2.91%, O=C(Cc1csc(Nc2nc(=S)[nH]c3ccccc23)n1)NCCCN1CCN(c2cccc(Cl)c2)CC1 6.52%, COc1ccc(C(C)NC(=O)C2CCCC2)cc1 (stereo unspecified) 1.04%, CC(=O)c1ccc(NC(=O)c2ccc3c(Cl)c4c(nc3c2)CCCC4)cc1 -3.44%, O=C(CN1CCOCC1)N1CCCc2c1c(=O)oc1ccc(OCc3ccccc3)cc21 4.73%, CC(=O)Nc1ccc(S(=O)(=O)NCC2CCC(C(=O)NCCc3ccccc3)CC2)cc1 (stereo unspecified) 2.3%, O=C(Cn1c(COc2ccccc2)nc2ccccc21)Nc1cc(Cl)c(Cl)cc1Cl -0.0494%, Cc1ccc(S(=O)(=O)N2CCN(C(=O)c3ccc(-n4cncn4)c([N+](=O)[O-])c3)CC2)cc1 0.142%, Nc1c(C(=O)c2cccs2)sc2nsc(SCCN3CCCCC3)c12 9.3%, CCOC(=O)c1ccc(Nc2cc(C)nc3nc(C)nn23)cc1 0.148%, Cc1ccc(NC(=O)CN2CCc3ccccc3C2)cc1 -5.44%, CC(C)Sc1ncnc2c1cnn2-c1ccccc1 45.7%, O=C(Cn1c(=S)nc2ccccn21)N1CCc2ccccc2C1 -0.589%, COc1ccccc1-c1oc2ccccc2c1C#CCCCCO 5.54%, CCOc1ccc(C(=O)COC(=O)c2ccc(-n3cnnn3)cc2)cc1 -0.201%, CSc1nnc2ccc(-c3ccc(C)cc3)nn12 -16.3%, Cc1ncc(CC(=O)n2cc(C(=O)c3cc(Cl)ccc3O)cn2)s1 0.896%, COc1ccc(CNC(=O)CN(Cc2ccccc2Cl)C(=O)c2csnn2)cc1 -0.595%, COc1ccc(C(=O)NC(=S)Nc2ccc(Cl)cn2)cc1OC -7.53%, Cn1nc(-c2ccccc2)c(CSc2cccc(Cl)c2)c1Cl 2.83%, Cc1ccc(/C=N/NC(=O)C(NC(=O)c2ccccc2)c2n[nH]c(=O)c3ccccc23)cc1 (stereo unspecified) 0.556%, O=[N+]([O-])c1cc(C(F)(F)F)ccc1NN=C1CCCC1 5.78%, N#C/C(C(=S)Nc1ccccc1)=C1/NN=C(N2CCOCC2)N1c1ccccc1 -1.15%, Cc1nn(C)c(C(=O)NNC(=S)NC2CCCCC2)c1Cl 15.8%, CC(C(=O)Nc1ccc(S(=O)(=O)N2CCCC2)cc1)N(C)Cc1ccc(F)cc1 (stereo unspecified) 8.65%, Cc1ccc(Nc2ncnc3c2cnn3C)c(C)c1 -0.763%, CCN(CC)CCCNC(=O)COc1ccc2oc3c(c2c1)CCCC3 3.16%, Cc1ccc(CSc2ccc(S(=O)(=O)N3CCCCC3)cn2)cc1 14.9%, Cc1occc1C(=O)Nc1cccc(Cn2cccn2)c1 8.79%, CCN(CC)S(=O)(=O)c1ccc(-c2cn3ccc(C)cc3n2)cc1 10.3%, CCN(CC)S(=O)(=O)c1ccc(C(=O)N2CCN(C3=NS(=O)(=O)c4ccccc43)CC2)cc1 0.565%, CSCCC1NC2(C(=O)Nc3ccc(Cl)cc32)[C@@H]2C(=O)N(C3CCCC3)C(=O)[C@H]12 (stereo partly specified) 10.2%, O=C(O[C@H]1[C@H](Cc2ccccc2)NS(=O)(=O)[C@H]2C[C@@H]3C=C[C@]12O3)c1ccc([N+](=O)[O-])cc1 7.73%, Cc1ccc2nc(/C(C#N)=C\c3ccc(OC(=O)c4cccs4)cc3)[nH]c2c1 -1.03%, CCOCCCNC(=O)C1(O)c2cc(Br)ccc2NC(=O)N1c1ccc(C)c(C)c1 (stereo unspecified) 8.05%, CCn1ccnc1CN(C)Cc1nc(-c2ccc3c(c2)OCO3)no1 3.04%, C[N+](C)(C)CCNC(=O)c1c(O)c2c([nH]c1=O)CCCC2 4.83%, Cc1cccc(C(=O)OCC(=O)Nc2ccc(F)cc2)c1 -5.6%, CC(OC(=O)c1ccc(Cl)cc1O)C(=O)NCCC1=CCCCC1 (stereo unspecified) -16.5%, O=C(N/N=C/c1ccc2c(c1)OCO2)C(=O)N1CCCC1 4%, O=C(Nc1ccc(N2CCOCC2)cc1)c1ccc2c(c1)OCO2 16.9%, COc1ccc([N+](=O)[O-])cc1NC(=O)c1ccc(N(Cc2ccccc2C)S(C)(=O)=O)cc1 2.86%, COc1ccc(C(=O)COC(=O)Cn2cnc3c2c(=O)n(C)c(=O)n3C)c(OC)c1 -3.24%, Cc1ccc(CN2CCN(/N=C/c3cccnc3)CC2)c(C)c1 4.31%, CCC1CCCCN1C(=S)Nc1ccc(S(=O)(=O)Nc2ncccn2)cc1 (stereo unspecified) -9.27%, Cc1ccccc1CSc1nnc(CCCCCNC(=O)OC(C)(C)C)o1 8.18%, COc1cc(C(=O)NCc2nnc(SCC(=O)Nc3nc4ccc(C)cc4s3)o2)cc(OC)c1OC 3.97%, S=c1[nH]c(-c2cccs2)cn1-c1ccccc1 -0.786%, COc1ccc(/C=N/OCC(=O)N(Cc2ccccc2)c2ccccc2C(=O)O)cc1 6.96%, COc1ccc(C(=O)NC2CCN(C(=O)Nc3ccc(F)cc3)CC2)cc1 -1.37%, Cc1ccc(S(=O)(=O)NC[C@H]2O[C@@H](n3cnc4c(N)ncnc43)[C@H](O)[C@@H]2O)s1 6.73%, CCOC(=O)c1cccnc1NC(=O)c1ccncc1 -6.19%, CS(=O)(=O)N1CCCC(C(=O)N2CCOCC2)C1 (stereo unspecified) -2.39%, Cc1ccn2c(=O)c(C(=O)NCCC3=CCCCC3)c(O)nc2c1 9.74%, O=[N+]([O-])c1cc(S(=O)(=O)CCCN2CCOCC2)ccc1F -6.87%, O=S(=O)(NCC1CC1)c1ccc(F)c(Cl)c1 2.72%, O=C(O)c1cc2ccccc2c(=O)s1 -3.56%, Cc1noc(C)c1COc1ccc(C(=O)NCCOc2ccccc2)cc1 -6.96%, COc1ccc(OCC(=O)NCCc2ccc(S(N)(=O)=O)cc2)cc1 7.31%, COC(=O)[C@]1(Cc2ccccc2)N[C@H](CN(C)S(=O)(=O)c2ccc(F)cc2)[C@@H]2C(=O)N(Cc3ccccc3)C(=O)[C@@H]21 1.87%, CC1CC(c2ccccc2)n2nc(NC(=O)c3cccs3)nc2N1 (stereo unspecified) -9.29%, COCOc1cc(O)c(C(=O)/C=C/c2ccc(OCOC)c(OCOC)c2)c(OCOC)c1 6.61%, CC(C)(C)C1CCC(OC(=O)CCC(=O)Nc2ccccc2)CC1 (stereo unspecified) 3.21%, CC(NC(=O)c1ccco1)c1ccc2c(c1)OCO2 (stereo unspecified) 9%, COc1cc(C2/C(=C(\O)c3ccc4c(c3)CC(C)O4)C(=O)C(=O)N2c2nnc(C)s2)cc(OC)c1OC (stereo unspecified) 0.235%, CC[C@]1(C(=O)OC)[C@H]2C(=O)N(C)C(=O)[C@H]2[C@H]2CN(C)C(=NCc3ccccc3)N21 0.164%, COC(=O)c1cc(NC(=O)CN2CCN(C(C)=O)CC2)cc(C(=O)OC)c1 11.3%, COc1ccc2cc(C(=O)C3CCCN(C(=O)c4sc(C)nc4C)C3)ccc2c1 (stereo unspecified) -3.44%
